Several values for one entry are separate records, joined by “and”; a condition that tells them apart may be missing. Equal entries are not always repeated. Records with an inconclusive call do not appear. Where a call stands in place of a potency, no number is given. More than one record can exist for a structure, and the calls need not agree. Activity calls are given as the source filed them. Calls come from the whole dose curve; as a rule, active = well fitted curve in the direction sought with a large enough effect in the repeat runs; inconclusive = weak or mixed curves; inactive = no such curve, though single readings can be large; an effect the other way counts as inactive or inconclusive.
Key:
[1] = qHTS RealTime-Glo MT Cell Viability Assay in HepG2 cells - 8 hour (AID 1224873); conditions: RealTime-Glo luminescence; series mostly up to 76.8 µM; note: nearly all actives have a fitted effect of over 55% in size; note: potency is the fitted concentration of half-maximal effect
Method in brief: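 HepG2 cells mixed with RealTime-Glo MT reagents (NanoLuc plus cell-permeant prosubstrate) were seeded at 600 cells/well, incubated 5 h at 37 C/5% CO2, then pinned with compounds in DMSO; nonlytic luminescence tracked viability during 40 h treatment.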

[2] = qHTS RealTime-Glo MT Cell Viability Assay in HEK293 cells - 40 hour (AID 1224874); conditions: RealTime-Glo luminescence; max response: stronger effect = lower value; note: nearly all actives have a fitted effect of over 50% in size; note: potency is the fitted concentration of half-maximal effect
Method in brief: (§1)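 Viable HEK293 cells reduce a cell-permeant prosubstrate; the product diffuses out and is consumed by NanoLuc in the medium to give light. Compounds went in after a 5 h incubation and plates were read over the treatment course.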

[3] = A CellTox Green Cytotoxicity Assay to monitor cytotoxicity in HEK293 cells - 24 hour (AID 1224875); conditions: CellTox Green fluorescence; series mostly up to 76.8 µM; note: nearly all actives have a fitted effect of over 45% in size; note: potency is the fitted concentration of half-maximal effect
Method in brief: (§2)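 Fluorescence intensity, read at 0, 8, 16, 24, 32 and 40 h of compound treatment, reflected dye binding to DNA of dead HEK293 cells; compounds (23 nL, DMSO) were added 5 h after plating cells with reagent.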

[4] = A CellTox Green Cytotoxicity Assay to monitor cytotoxicity in HepG2 cells - 16 hour (AID 1224876); conditions: CellTox Green fluorescence; series mostly up to 76.8 µM; note: nearly all actives have a fitted effect of over 45% in size; note: potency is the fitted concentration of half-maximal effect
Method in brief: (§3)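 Using 1536-well format, dye-containing HepG2 suspension was seeded, allowed 5 h at 37 C/5% CO2, dosed by pintool with compounds, positive and negative controls, and imaged for fluorescence across 40 h.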

[5] = qHTS RealTime-Glo MT Cell Viability Assay in HepG2 cells - 32 hour (AID 1224877); conditions: RealTime-Glo luminescence; series mostly up to 76.8 µM; note: nearly all actives have a fitted effect of over 55% in size; note: potency is the fitted concentration of half-maximal effect
Method in brief: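 HepG2 suspension premixed with RealTime-Glo reagents is plated at 600 cells per well and left 5 h at 37 C/5% CO2. Compounds in DMSO then go in, and bioluminescence reflecting viable cell number is recorded over 40 h.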

[6] = A CellTox Green Cytotoxicity Assay to monitor cytotoxicity in HepG2 cells - 24 hour (AID 1224878); conditions: CellTox Green fluorescence; series mostly up to 76.8 µM; note: nearly all actives have a fitted effect of over 45% in size; note: potency is the fitted concentration of half-maximal effect
Method in brief: as §3

[7] = A CellTox Green Cytotoxicity Assay to monitor cytotoxicity in HepG2 cells - 40 hour (AID 1224879); conditions: CellTox Green fluorescence; series mostly up to 76.8 µM; note: nearly all actives have a fitted effect of over 40% in size; note: potency is the fitted concentration of half-maximal effect
Method in brief: as §3

[8] = qHTS RealTime-Glo MT Cell Viability Assay in HEK293 cells - 0 hour (AID 1224880); conditions: RealTime-Glo luminescence; series mostly up to 76.8 µM; note: top concentration of the series differs between compounds; nearly all actives have a fitted effect of over 45% in size
Method in brief: as §1

[9] = A CellTox Green Cytotoxicity Assay to monitor cytotoxicity in HEK293 cells - 32 hour (AID 1224881); conditions: CellTox Green fluorescence; series mostly up to 76.8 µM; note: nearly all actives have a fitted effect of over 40% in size; note: potency is the fitted concentration of half-maximal effect
Method in brief: as §2

[10] = A CellTox Green Cytotoxicity Assay to monitor cytotoxicity in HepG2 cells - 0 hour (AID 1224882); conditions: CellTox Green fluorescence; series mostly up to 76.8 µM; note: nearly all actives have a fitted effect of over 35% in size
Method in brief: as §3

Structure (SMILES)	Potency [1]	Potency [2]	max response [2]	Potency [3]	Potency [4]	Potency [5]	Potency [6]	Potency [7]	outcome [8]	Potency [9]	Potency [10]
C[C@]12CCC(=O)C=C1CC[C@@H]1[C@@H]2CC[C@]2(C)C(=O)CC[C@@H]12	inactive	24.1 µM (active) and 24.5 µM (active)	-20.4% (inactive)	inactive	inactive	inactive	inactive	inactive and 49 µM (active)	inactive	inactive	inactive
CCCCCCCCCCCC(=O)O	inactive	–	0.697% (inactive) and -0.0798% (inactive) and 0.587% (inactive)	inactive	inactive	inactive	inactive	inactive	inactive	inactive	inactive
CCOP(=S)(OCC)Oc1ccc2c(C)c(Cl)c(=O)oc2c1	inactive	12.4 µM (active) and 43.6 µM (active)	-24.9% (inactive)	inactive	inactive	inactive	inactive	inactive	inactive	inactive	inactive
O=C(O)c1nc(Cl)ccc1Cl	inactive	–	3.62% (inactive) and 10.3% (inactive) and 7.66% (inactive)	inactive	inactive	inactive	inactive	inactive	inactive	inactive	inactive
CCCCn1cc[n+](C)c1C	inactive	–	-1.35% (inactive) [middle of 6 runs]	inactive	inactive	inactive and 44.2 µM (active)	inactive	inactive	inactive	inactive	inactive
CC(=O)[O][Hg][c]1ccccc1	1.93 µM (active) and 1.74 µM (active) and 1.07 µM (active)	306 nM (active) and 977 nM (active) and 213 nM (active)	–	863 nM (active) and 1.38 µM (active) and 1.07 µM (active)	1.72 µM (active) and 2.45 µM (active) and 1.51 µM (active)	1.72 µM (active) and 1.95 µM (active) and 1.07 µM (active)	1.93 µM (active) and 2.45 µM (active) and 1.34 µM (active)	1.22 µM (active) and 1.95 µM (active) and 1.07 µM (active)	inactive	611 nM (active) and 977 nM (active) and 213 nM (active)	inactive
CCCCCCCCCCCCCCCCn1cc[n+](C)c1	inactive and 49.1 µM (active)	7.93 µM (active) and 4.4 µM (active) and 2.76 µM (active)	12.2% (inactive)	–	inactive and 49.4 µM (active) and 39 µM (active)	inactive and 49.4 µM (active) and 34.8 µM (active)	inactive and 44 µM (active) and 24.6 µM (active)	–	inactive	inactive and 19.7 µM (active) and 24.6 µM (active)	inactive
O=C(O)C(Cl)Cl	inactive	–	5.65% (inactive) [middle of 4 runs]	inactive	inactive	inactive	inactive	inactive	inactive	inactive	inactive
CCCn1cc[n+](C)c1	inactive	–	9.61% (inactive) and -4.66% (inactive) and 2.37% (inactive)	inactive	inactive	inactive	inactive	inactive	inactive	inactive	inactive
CCCCCC[n+]1ccccc1	inactive	27.8 µM (active) [middle of 5 runs]	-3.16% (inactive)	inactive	inactive	inactive	inactive	inactive	inactive	inactive	inactive
COc1ccccc1N	inactive	–	3.5% (inactive) [middle of 4 runs]	inactive	inactive	inactive	inactive	inactive	inactive	inactive	inactive
OCCOc1ccccc1	inactive	–	-3.05% (inactive) and 0.273% (inactive) and 2.22% (inactive)	inactive	inactive	inactive	inactive	inactive	inactive	inactive	inactive
CCCC[n+]1ccccc1C	inactive	–	0.73% (inactive) [middle of 6 runs]	inactive	inactive	inactive	inactive	inactive	inactive	inactive	inactive
C[N+](C)(C)Cc1ccccc1	inactive	–	3.99% (inactive) and 18.8% (inactive) and -0.0813% (inactive)	inactive	inactive	inactive	inactive	inactive	inactive	inactive	inactive
